PubChem BioAssay AID504332 (National Center for Advancing Translational Sciences (NCATS), 2011)
Among all 350,000 compounds or so, about 31,000 (8.9%) were called active. Inconclusive results (about 15%) are left out. The full list was thinned out, with actives kept by preference. A number with no mark means an inactive call. The call rests on the fitted dose curve; in most records, active means well fitted inhibition curve with a large enough effect; inconclusive means small, poorly fitted or top-dose-only effect; inactive means no such curve, though single readings can be large or run the other way.

target: Histone-lysine N-methyltransferase EHMT2 (Homo sapiens) (UniProt Q96KQ7); experiment: qHTS Assay for Inhibitors of Histone Lysine Methyltransferase G9a; conditions: G9a H3K9 monomethylation, AlphaScreen, 2 h; series mostly up to 59 µM; activity, negative = inhibition: at the top concentration; further: nearly all actives have a fitted effect of over 75% in size
Sequence (Q96KQ7 913-1193 limits assumed): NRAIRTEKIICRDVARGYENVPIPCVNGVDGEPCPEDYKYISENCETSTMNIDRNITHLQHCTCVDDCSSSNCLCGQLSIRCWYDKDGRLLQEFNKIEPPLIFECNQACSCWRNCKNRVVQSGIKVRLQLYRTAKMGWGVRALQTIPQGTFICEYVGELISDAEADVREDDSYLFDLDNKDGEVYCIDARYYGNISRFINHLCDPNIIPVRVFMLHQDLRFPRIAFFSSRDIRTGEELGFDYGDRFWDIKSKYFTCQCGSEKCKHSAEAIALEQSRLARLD
Description: Methylated lysines, on the N-terminal tails of histone proteins serve as epigenetic markers to recruit factors that can then modify local chromatin structure to lead to functional consequences. G9a and other members of the SUV39 family of the SET domain-containing superfamily of histone lysine methyltransferases (HMT) have been identified to specifically methylate Lys9 of histone H3 (H3K9). G9a catalyzes the mono- and di-methylation of H3K9 in mammalian euchromatic regions, where the resulting H3K9me2 is indicative of transcriptional repression. […] The inhibition of G9a will result in transcriptional activation and work synergistically with DNA methyltransferase and histone deacetylase inhibitors, to kill cancer cells. This qHTS assay for identification of G9a inhibitors is a chemiluminescence based AlphaScreen (PerkinElmer). Methylation of biotinylated-histone peptide is measured through specific antibody-based detection, in conjunction with streptavidin-coated donor and anti-IgG antibody-coated acceptor beads. The method is particularly well suited for detection of inhibitors acting by the desired histone peptide competitive mechanism and is applicable to testing other HMTs. Although AlphaScreen has significant advantages with its utility in a variety of epigenetic target assays, the primary screening data provided in this deposition should be used with caution due to the prevalence of screening artifacts. An AlphaScreen counterscreen is highly recommended to be run against any putative actives to eliminate non specific artifacts. Alternatively, one can use other AlphaScreen assays in PubChem to filter out promiscuous hits. Quinn et al. A chemiluminescence-based method for identification of histone lysine methyltransferase inhibitors. Mol Biosyst 6(5): 782-8. 2010. PMID: 20567762 [2] Baell,Holloway. New substructure filters for removal of pan assay interference compounds (PAINS) from screening libraries and for their exclusion in bioassays. J Med Chem. 53(7):2719-40. 2010. PMID: 20131845 NIH Molecular Libraries Probe Production Network [MLPCN] NIH Chemical Genomics Center [NCGC] Structural Genomics Consortium (SGC) NIH Grant: 5U54 MH084681-02
To each well of a 1,536w plate, 2ul of HMT enzyme (final 20nM) were added, using a nanoliter dispenser. The G9a- and GLP-inhibitor BIX-01294 (CID: 25150857) are used as an intraplate control, with a 16-point titration in duplicate. A Kalypsys pin-tool transferred 23nl of library compound solution in DMSO to each well. Following a 15 min incubation of enzyme with compounds at room temperature, 1ul mixture of b-H3K9 peptide substrate (final 500nM) and SAM cofactor (final 20uM) were added. Reactions were allowed to proceed at room temperature for 2 hours. Methylated b-H3K9 peptide product was detected with 0.5 ug/mL rabbit polyclonal anti-monomethyl histone H3K9 antibody (Abcam Inc., Cambridge, MA) and 20 ug/mL each streptavidin-coated donor and anti-rabbit IgG acceptor AlphaScreen beads. Antibody and beads were added in a 1ul dispense, for a final volume of 4ul, and plates were incubated, protected from the light, for 10 min at room temperature. Microplates were then read on an EnVision multilabel plate reader using the 1,536 plate HTS AlphaScreen aperture (excitation time 80 ms, measurement time 240 ms).
On the % scale 0 is the no-effect control and ±100 the full control effect; potency means the concentration at half of the fitted maximal effect.

In order of falling “activity, negative = inhibition” value:
1. Cc1ccc(-c2cn3c(n2)sc2cc(C(=O)NCc4cccs4)ccc23)c(C)c1  66.5%
2. COc1ccc(S(=O)(=O)NCCSc2nnnn2-c2ccccc2)cc1  40.1%
3. COc1cc2c(cc1/C=C1/NC(=O)N(c3ccccc3)C1=O)OCO2  14.8%
4. Brc1cccc(-c2nnn3c2nc(NC2CCCCC2)c2ccccc23)c1  14.7%
5. Cc1c(-c2nsc(NC(=O)c3cccc(Cl)c3)n2)nnn1-c1ccccc1C(F)(F)F  13.6%
6. CCC(=O)N1CCc2cc(Br)cc(S(=O)(=O)CCC(=O)N3CCN(c4ccc(F)cc4)CC3)c21  8.24%
7. Cc1cc(C)c(S(=O)(=O)N2CCC(C(=O)OCc3c(C)noc3C)CC2)c(C)c1  5.16%
8. CC(/C=N/NC(=O)c1ccncc1)=C\c1ccco1  2.74%
9. CCCC(=O)Nc1ccc(NC(=O)c2sc3ccccc3c2Cl)cc1  0.593%
10. O=C(CSc1oc(-c2ccco2)nc1S(=O)(=O)c1ccc(Cl)cc1)c1ccccc1  -1.32%
11. CCOc1ccc(-n2nc3ccc(NC(=O)c4ccc(OC)c(Cl)c4)cc3n2)cc1  -2.24%
12. CN(CC(=O)Nc1c(Cl)cccc1Cl)C(=O)CC1OC(=O)c2ccccc21 (configuration not stated)  -2.24%
13. N#CC1(NC(=O)COc2ccc3oc4ccccc4c3c2)CCCCC1  -2.61%
14. COc1ccccc1C(=O)NCCn1cc(SCc2ccccc2Cl)c2ccccc21  -3.42%
15. CC1CCCN(Cc2c(O)ccc3c(=O)c(Oc4ccc(C(C)(C)C)cc4)c(C(F)(F)F)oc23)C1 (configuration not stated)  -6.89%
16. CCCCCCn1c(CN2CCCC(C)C2)nc2c1c(=O)n(C)c(=O)n2C (configuration not stated)  -8.22%
17. COc1ccccc1N1CCN(c2ncnc3onc(-c4ccc(F)cc4)c23)CC1  -23%
18. O=C(NCc1ccccc1Cl)c1cccn1-c1nnc(N2CCCCC2)s1  -23.5%
19. COc1ccc(OC)c(CNC(=O)CN2C(=O)CCn3nc(-c4cn(C)c5ccccc45)cc32)c1  -26.2%
20. CN(Cc1ccccc1)C(=O)CCS(=O)(=O)c1cc(Br)cc2c1N(C(=O)C1CC1)CC2  -27.6%
21. COc1ccccc1-c1nnc(SCC(N)=O)o1  -28.6%

In order of falling activity, negative = inhibition:
1. N[C@@H](Cc1ccccc1)C(=O)N1CCOCC1  11.6% [at 2.33 µM]
2. Cc1ccc(S(=O)(=O)N(Cc2cccc([N+](=O)[O-])c2)C(=O)N2CCN(C)CC2)cc1  6.51% [at 2.33 µM]
3. O=c1c(-c2cccc(Cl)c2)c[nH]n1-c1ccccc1  3.35% [at 2.33 µM]

`CN1CCN(/N=C2/C(=O)Nc3ccc([N+](=O)[O-])cc32)CC1` was tested, and the Potency was 50.1 µM (active).
For `Cc1ccc(-c2cc(C(=O)N/N=C/C=C/c3ccco3)c3ccccc3n2)cc1C`, the Potency was 44.7 µM (active).
`O=C(N/N=C/C=C/c1ccco1)c1cccs1` was tested, and the Potency was 12.6 µM (active).
`O=C1N/C(=C/c2cccn2-c2ccccc2)C(=O)N1c1cccc(Cl)c1` was tested, and the Potency was 1 µM (active).
`O=C(CCCN=C1NS(=O)(=O)c2ccccc21)OCC(=O)c1ccc(F)c(F)c1` was tested, and the Potency was 44.7 µM (active).
`N#CC1(NC(=O)COC(=O)CCN=C2NS(=O)(=O)c3ccccc32)CCCCC1` was tested, and the Potency was 79.4 µM (active).
`CCCn1c(O)c(CN2CCCC(C)C2)c(C)c(C#N)c1=O` (configuration not stated) was tested, and the Potency was 14.1 µM (active).
With `Cc1c(CN2CCCCC2)c(O)n(CCO)c(=O)c1C#N` the Potency was 50.1 µM (active).

In order of rising “activity, negative = inhibition” value:
1. Cc1ccccc1C(=O)NCCN=C1NS(=O)(=O)c2ccccc21  -41.3% [at 102 µM]
2. CCOc1cc(/C=N/NC(=O)c2cc(-c3ccccc3)nc3ccccc23)ccc1O  -41.1% [at 102 µM]
3. CCC(=O)Nc1sc(C(=O)N2CCCCC2)c(C)c1C#N  -5.42% [at 102 µM]
4. CC(=O)Nc1ccc(/C=N/NC(=O)c2cccs2)cc1  -2.45% [at 102 µM]
5. COc1cccc(-c2cc(C(=O)N/N=C/c3ccc(OC)c(COC(C)=O)c3)c3ccccc3n2)c1  -1.31% [at 102 µM]
6. N#CC1(NC(=O)COC(=O)CSc2ccc(F)cc2)CCCCC1  0.383% [at 102 µM]
7. O=c1oc2c(CN3CCCCC3)c(O)ccc2c2c1CCCCC2  0.621% [at 102 µM]
8. O=C(c1ccc(F)cc1)N1CCC(C(=O)N2CCN(S(=O)(=O)c3ccccc3Br)CC2)CC1  4.58% [at 102 µM]
9. O=C1Nc2ccc([N+](=O)[O-])cc2C1=Nc1cccc(CO)c1  5.69% [at 102 µM]
10. O=C(OCCN=C1NS(=O)(=O)c2ccccc21)c1cccc([N+](=O)[O-])c1  27.8% [at 102 µM]

In order of rising activity, negative = inhibition:
1. CCOc1ccc(CCNC(=O)COC(=O)c2ccc(F)c(S(=O)(=O)N3CCOCC3)c2)cc1OCC  -4.3% [at 0.501 µM]
2. C[C@H](OC(=O)n1ccnc1)[C@@H]1O[C@@]2(C)CCC[C@@H]1O2  9.09% [at 0.501 µM]

In order of falling activity, negative = inhibition:
1. CCc1ccccc1OCC(=O)Nc1ccc(C)c(S(=O)(=O)N2CCCCCC2)c1  18.3% [at 12.7 µM]
2. Cc1ccccc1NC(=O)Cc1nc(COC(=O)c2ccc(C(F)(F)F)cc2)cs1  5.04% [at 12.7 µM]
3. CCN(CC(=O)NCc1ccc(Cl)cc1)C(=O)CSc1ccccc1  -1.68% [at 12.7 µM]
